Hit rate of the full screen: of about 370,000 compounds, about 4,100 (1.1%) were called active.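 How the source made its calls: active means inhibition above the mean over all tested compounds plus 3 SD (cut at about 3.6% in these data); inactive means the rest.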 The full list was thinned out, with actives kept by preference.
Test: DAX1 (NR0B1) inhibitors on StAR promoter, primary screen, cell-based, luminescence, SF-1 (NR5A1), full-length DAX-1 (AID 652010);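 further: 0% = DAX-1 cells with DMSO and 100% = cells lacking DAX-1 with DMSO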
Settings: HEK293T StAR-luciferase reporter, SF-1/DAX-1 repression relief; at 6.8 µM; stronger effect = higher value

inhibition, inactive:
COC(=O)[C@]12C[C@H](CC(=O)NCc3ccccc3)C(=O)N(CCC3=CCCCC3)C1=C[C@H](C(C)C)O[C@@H]2C1CC1 -1.17%, O=C(c1ccc(Cl)c(S(=O)(=O)N2CCCCC2)c1)N1CCCCCC1 -3.11%, O=C(NCc1ccccc1)[C@H]1CCCN1C(=O)[C@@H]1CCCN1C(=O)c1ccc(Cl)cc1Cl 0.24%, O=S1(=O)c2ccc(Br)cc2OC[C@@H](Cc2ccccc2)N1Cc1cn(Cc2ccco2)nn1 -0.91%, CC(C)CNS(=O)(=O)CC1NCCc2ccccc21 (stereo not given) -0.78%, O=C(NC1CCCC1)C1CSCCS(=O)(=O)N1Cc1ccccc1 (stereo not given) 0.54%, COc1ccc(-c2csc3nc(-c4ccccc4F)oc(=O)c23)cc1OC -0.99%, COC(=O)[C@H](C(C)C)N1CCc2nnn(Cc3ccc(C)cc3)c2-c2ccccc2S1(=O)=O -0.28%, CC1CCCN(c2cccc3c2S(=O)(=O)N(Cc2ccc(F)cc2)[C@@H](C)[C@H](c2ccccc2)O3)C1 (stereo not given in full) 1.64%, Cc1ccccc1N1CCN(CC(=O)NCc2ccc(Cl)cc2)CC1 -0.26%, CCCCNC(=O)C[C@H]1C(=O)N(Cc2ccc(OC)cc2)C2=CCCC[C@@]21C(=O)OCC -0.74%, O=S(=O)(Nc1cccc(-c2ccc(N3CCOCC3)nn2)c1)c1ccc(Cl)c(Cl)c1 0.25%, Fc1cnc(N2CCOCC2)nc1NCc1ccccc1 0.22%, Cc1cc(OC(=O)NCCc2ccc(F)cc2)ccc1F -0.8%, Cc1ccc2nc(-c3cccnc3)c(NC3CCCC3)n2c1 -0.53%, O=C(NCCc1csc(-c2ccccc2)n1)c1ccccc1F -1.18%, CCC(C)[C@@H](C(=O)OC)N(CCc1cn(Cc2ccccc2)nn1)S(=O)(=O)c1ccccc1Br (stereo not given in full) -0.61%, CCOc1ccc(-n2c(SCC(=O)Nc3cc(C)c(NC(=O)c4ccccc4)cc3OC)nnc2-c2cccc(Cl)c2)cc1 -2.96%, COc1ccc(-c2ccc3c(n2)CCCN3S(=O)(=O)c2ccc(C)cc2)cc1 -0.47%, COc1cc(/C=C/C(=O)Nc2ccc(OC)c(S(=O)(=O)N3CCOCC3)c2)ccc1OCC#N -2.07%, O=C(NCC1(N2CCCCC2)CCCCC1)c1cccc(S(=O)(=O)Nc2ccccc2Cl)c1 3.28%, CCOC(=O)[C@@]12CN(C(=O)OC(C)(C)C)CC=C1N(Cc1ccc(OC)cc1)C(=O)[C@H]2CC(=O)NCc1ccc(OC)c(OC)c1 -0.16%, CCC(c1ccc(NC(=O)OC(C)(C)C)cc1)c1cc(OC)cc(OC)c1 (stereo not given) -0.05%, COc1ccc(Cn2cc(COC(=O)N(C)Cc3ccccc3)nn2)cc1 -0.67%, Cc1sc2ncnc(N3CCC(C(=O)NNC(=O)c4ccc(F)cc4)CC3)c2c1C -3.62%, O=C(CSc1nnc(-c2ccccc2)n1Cc1ccco1)Nc1ccccc1-c1ccccc1 -1.32%, O=C(NCCc1ccccc1)c1ccc(NC2=NC3CS(=O)(=O)CC3S2)cc1 (stereo not given) -0.02%, COc1ccc(-n2c(COc3ccccc3)nnc2SCC(=O)Nc2ccc3c(c2)OCO3)cc1 -0.36%, Cc1ccc(NC(=O)c2cc(C)nn2-c2ccccc2)c(C)c1 -0.54%, CCOC(=O)/C=C/c1ccccc1O 0.4%, Cc1ccc(-n2c(COc3ccccc3)nnc2SCC(=O)Nc2ccc3c(c2)OCCO3)cc1 -2.9%, C/C(=N/NC(=O)c1ccn(C)n1)c1ccncc1 -0.02%, COC(=O)c1c(-c2ccc(OC)cc2)c2c(c3c4cc(OC)ccc4n(S(=O)(=O)c4ccc(F)cc4)c13)C(=O)N(C)C2 -2.04%, COc1ccc(C2CC=C(C(=O)O)C(c3ccccc3F)N2S(=O)(=O)c2ccc(C)cc2)cc1OC (stereo not given) 0.7%, CC(c1ccc(N)cc1)c1cn(C)c2ccccc12 (stereo not given) -0.01%, O=C(c1cc2sccc2n1Cc1ccc(F)cc1)N1CCc2ccccc21 -0.14%, Cc1ccc(Cn2cc(CN3[C@@H](CC(C)C)COc4ccc(Cl)cc4S3(=O)=O)nn2)cc1 0.88%, Cc1ccc(OCC(=O)Oc2ccccc2[N+](=O)[O-])cc1 0.05%, COc1ccc(C2=CN(Cc3ccccc3)C(c3ccc(OC)cc3)CC2=O)cc1 (stereo not given) -1.09%, COc1ccc(CSc2nnc(-c3cccc(C)c3)n2C)cc1 -0.99%, CN(C)[C@H]1CCN(c2cccc3c2S(=O)(=O)N2CC[C@H](C2)O3)C1 0.33%, CCc1nonc1NC(=O)c1oc2ccc(Cl)cc2c1C 0.27%, CC[C@]12c3[nH]c4cc(CCC(=O)N(C)C)ccc4c3CCN1C(=O)[C@@H](CC(=O)NCCCn1ccnc1)C[C@@H]2C(=O)N1CCN(C(=O)C2CC2)CC1 -0.23%, O=C1NC(Nc2nc3ccccc3s2)(C(F)(F)F)C(=O)N1C1CCCCC1 (stereo not given) -1.98%, Cc1ccc(-n2c(SCC(=O)Nc3ccc(S(=O)(=O)Nc4nccs4)cc3)nnc2-c2ccncc2)cc1 -0.77%, O=C(CNS(=O)(=O)c1ccccc1F)N1CCN(c2ccccn2)CC1 -0.44%, O=C(NCc1ccccc1)[C@H]1CCCN1C(=O)[C@H]1CCCN1C(=O)N1CCOCC1 0.17%, Cc1cc(NS(=O)(=O)c2ccc(NC(=O)CSc3nnc(SCc4ccc(F)cc4)s3)cc2)nc(C)n1 -0.01%, Cc1ccnc(NC(=O)Cn2ccc([N+](=O)[O-])n2)c1 0.11%, COC(C(=O)Nc1ccc(S(=O)(=O)Nc2ccc(C)c(C)c2)cc1)c1ccccc1 (stereo not given) -1.03%, Clc1ccc(Cc2nnc(-c3cccs3)o2)cc1 -0.54%, CSc1ccc(CNC(=O)C2(C)CCCN2C)cc1 (stereo not given) -0.07%, Cc1cc(Br)cn2c(Cc3ccccc3C(F)(F)F)c(-c3ccc(Cl)cc3)nc12 -1.19%, CCOc1ccc(N2CC(C(=O)NCc3ccccn3)CC2=O)cc1 (stereo not given) -0.17%, O=C(NCc1cccs1)C1CCN(S(=O)(=O)c2ccccc2[N+](=O)[O-])CC1 0.71%, CCN(C(=O)[C@@H](C1CC1)[C@@H](O)c1ccc2ccccc2c1)c1ccccc1 -0.4%, CC(C)(C)c1ccc(CSc2nnc(-c3cccs3)o2)cc1 -0.57%, COC(=O)c1ccc(CN2C(=O)[C@]3(OCCC=C[C@H]3C)c3c(Br)cccc32)cc1 1.3%, C=CCN1C(=O)[C@H](CC(=O)N2CCN(C(=O)OCC)CC2)[C@@]2(C(=O)OCC)CCCC=C12 -0.21%, O=C(NCCc1ccc(F)cc1)c1n[nH]c2ccccc12 1.23%, CN(CCc1ccccc1)c1ccc([N+](=O)[O-])cn1 -0.34%, CC(OC(=O)Cc1ccc(F)cc1)C(=O)N1CCc2ccccc21 (stereo not given) 0.95%, COC(=O)C1CN(CC(C)C)CCS(=O)(=O)N1Cc1ccc(C)cc1 (stereo not given) -0.97%, FC(F)(F)Oc1ccc(-c2cn3cccnc3n2)cc1 1.35%, CCCCNC(=O)C[C@@H]1C(=O)N(CCc2ccc(Cl)cc2)C2=CCCC[C@]21C(=O)OCC -1.99%, Cc1ccc(NC(=O)CC2C(=O)N(Cc3ccccc3)C(=S)N2NC(=O)c2cccc(F)c2)c(C)c1 (stereo not given) -0.22%, C[C@H]1CCC/C=C/C(=O)c2c(O)cc(O)cc2CC(=O)O1 -6.29%, COc1ccc(N(CC(=O)N2CCCCCC2)S(=O)(=O)c2ccccc2)cc1 -0.37%, COc1cccc(CSc2nnc(-c3cccnc3)n2Cc2ccccc2)c1 1.04%, CN(C(=O)CSc1nnc(Nc2ccccc2)s1)C1CCS(=O)(=O)C1 (stereo not given) 0.34%, O=C(Nc1ccc(N2CCOCC2)c(Cl)c1)c1ccc(S(=O)(=O)N2CCOCC2)cc1 -0.43%, CC(C)N1CCCCC(NC(=O)C(C)(C)C)C1=O (stereo not given) -0.67%, Cc1ccc(S(=O)(=O)NCC(=O)Nc2ccc3c(c2)OCCO3)cc1 -0.38%

inhibition, active:
Clc1ccc(-c2cc(-c3ccccn3)on2)c(Cl)c1 3.68%, Cc1nc(-c2ccc(NC(=O)c3cccs3)cc2)cs1 3.66%, O=C(N/N=C\C1CC=CCC1)c1ccc(Br)o1 (stereo not given) 8.53%, O=C(Nc1cccc(F)c1)NC1CCCCCCC1 4.46%, CCOC(=O)c1c(C)[nH]c(C2=NNC(=NC(C)COC)SC2)c1C (stereo not given) 4.39%, Cc1nn(-c2ccc([N+](=O)[O-])cc2)c(N)c1-c1ccccc1 4.84%, CC1CCN(CCCNC(=O)CN2C(=O)CSc3ccc(S(=O)(=O)N4CCCCC4)cc32)CC1 4.58%, Cc1ccc(N/C=C/C(=O)c2ccccc2)cc1C 5.15%, Cc1nc(NC(=O)c2ccc3c(c2)OCCO3)ccc1Br 12.7%, COc1cc(SC)ccc1C(=O)Nc1cc(C)ccn1 4.19%, O=c1oc(/C=C/c2ccccc2)nc2ccccc12 5.78%, O=c1c2c(nc3n1CCCCC3)sc1c(O)cccc12 4.81%, Nc1ccc2nn(-c3ccc(Cl)cc3)nc2c1 4.89%, COc1cc(OC)c(C(=O)NNC(=O)c2ccc(NS(=O)(=O)c3cccs3)cc2)cc1OC 4.51%, CC[C@]1(O)C[C@@H]2CN(CCc3c([nH]c4ccccc34)[C@@](C(=O)OC)(c3cc4c(cc3OC)N(C)[C@H]3[C@@](O)(C(=O)OC)[C@H](OC(C)=O)[C@]5(CC)C=CCN6CC[C@]43[C@@H]65)C2)C1 9.42%, O=C1C(C=NCC2CCCO2)=C(O)c2ccccc21 (stereo not given) 4.59%, Cc1c(C=O)c2ccccc2n1CC(=O)O 3.62%

— PubChem BioAssay AID652010 (The Scripps Research Institute Molecular Screening Center, 2013)
